In publication PMC5540273 (PLoS ONE, 2017):
Where “and” joins values, the source holds several entries; their conditions need not be identical. Equal entries are not always repeated. Where two headings read alike, the source gives them in different places.

What was measured:
GRK1 = conditions: concentration: 1 μM, replicates: in singlicate, n = 1
GRK2 = system: T1, GRK2; conditions: concentration: 1 μM, replicates: in singlicate; n = 1
T1 construct: gene ADRBK1

GRK3 = system: T2, GRK3; conditions: concentration: 1 μM, replicates: in singlicate, n = 1
T2 construct: gene ADRBK2

GRK4 = conditions: concentration: 1 μM, replicates: in singlicate, n = 1
GRK7 = conditions: concentration: 1 μM, replicates: in singlicate; n = 1
GSK3A = conditions: concentration: 1 μM, replicates: in singlicate, n = 1
GSK3B = conditions: n = 1
HASPIN = system: T3, HASPIN; conditions: concentration: 1 μM, replicates: in singlicate, n = 1
T3 construct: gene GSG2

HCK = conditions: concentration: 1 μM, replicates: in singlicate, n = 1
HIPK1 = conditions: concentration: 1 μM, replicates: in singlicate, n = 1
[1] = concentration: 1 μM, replicates: in singlicate
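Note: KINOMEscan kinase panel screen.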

Row | Structure (SMILES) | %Inh (GRK1) [%] | %Inh (GRK2) [%] | %Inh (GRK3) [%] | %Inh (GRK4) [%] | %Inh (GRK7) [%] | %Inh (GSK3A) [%] | %Inh (GSK3B; [1]) [%] | %Inh (HASPIN) [%] | %Inh (HCK) [%] | %Inh (HIPK1) [%] | %Inh (GSK3B; 1 µM) [%] | %Inh (GRK1; 1 µM) | %Inh (GRK3; 1 µM) | %Inh (GRK4; 1 µM) | %Inh (GSK3A; 1 µM) | %Inh (GSK3B; concentration: 1 μM, replicates: in singlicate, 1 µM) | %Inh (HASPIN; 1 µM) | %Inh (HCK; 1 µM) | %Inh (HIPK1; 1 µM)
1 | Nc1nc(-c2cccnc2)c(-c2ccnc3ccccc23)s1 [GW684083] | 0 | 1 | 39 | 8 | 0 | 11 | 7 | 83 | 0 | 11 |  |  |  |  |  |  |  |  | 
2 | Nc1nc(-c2ccccn2)c(-c2ccnc3ccccc23)s1 [GW548057] | 1 | 0 | 58 | 0 | 0 | 8 | 5 | 26 | 4 | 17 |  |  |  |  |  |  |  |  | 
3 | Fc1ccc(-c2ncn(CCCNCc3ccccc3)c2-c2ccncc2)cc1 | 12 | 0 | 0 | 12 | 5 | 8 | 28 | 12 | 7 | 25 |  |  |  |  |  |  |  |  | 
4 | CSc1ccc(NC2=C(c3ccccc3Cl)C(=O)NC2=O)cc1 [SB-342411] | 0 | 0 | 0 | 3 | 0 | 81 |  | 0 | 0 | 8 | 29 |  |  |  |  |  |  |  | 
5 | NC(=O)c1sc(-n2cnc3ccccc32)cc1OCc1ccccc1F [GSK1024306] | 0 | 0 | 21 | 7 | 0 | 7 | 0 | 49 | 0 | 0 |  |  |  |  |  |  |  |  | 
6 | Cl.Cn1ccc(-c2cccc(Nc3ccnc4cc(-c5nccs5)ccc34)c2)n1 [GW525701] | 1 | 0 | 64 | 0 | 0 | 0 | 12 | 8 | 0 | 0 |  |  |  |  |  |  |  |  | 
7 | COc1ccc(-c2nc3n(c2-c2ccncc2)CCC3)cc1 [SKF-104493] |  | 0 |  |  | 0 |  |  |  |  |  |  | 11% and 12% | 5% and 0% | 27% and 2% | 0% and 17% | 27% and 1% | 28% and 0% | 10% and 0% | 8% and 0%
8 | CC(C)(C)OC(=O)NC1CCCN(c2cc(-c3ccc4c(N)n[nH]c4c3)nc(N)n2)C1 (centres unmarked) [GSK2286096] | 0 | 0 | 0 | 0 | 0 | 0 | 11 | 1 | 0 | 0 |  |  |  |  |  |  |  |  | 
9 | CC(=O)Nc1n[nH]c2ncc(-c3ccccc3)cc12 [SB-548492] | 26 | 0 | 0 | 18 | 31 | 78 |  | 42 | 9 | 45 | 50 |  |  |  |  |  |  |  | 
10 | COc1cc2ncnc(Nc3ccc(OCc4ccccc4Br)c(Cl)c3)c2cc1OC.Cl [GI261590] | 0 | 0 | 41 | 0 | 0 | 0 | 10 | 34 | 25 | 0 |  |  |  |  |  |  |  |  | 
11 | Fc1cccc(COc2ccc(Nc3ncnc4sc(-c5ccc[nH]5)cc34)cc2Cl)c1 [GW707818] | 0 | 0 | 0 | 0 | 0 | 22 | 3 | 0 | 0 | 0 |  |  |  |  |  |  |  |  | 
12 | Cc1ccc(NC(=O)c2cccc(C#N)c2)cc1-c1ccc(C(=O)Nc2ccncc2)cc1 [GSK1398463] | 0 | 0 | 20 | 11 | 0 | 20 | 9 | 0 | 37 | 0 |  |  |  |  |  |  |  |  | 
13 | Nc1n[nH]c2nnc(-c3ccccc3)cc12 [SB-517389] | 0 | 0 | 0 | 0 | 0 | 71 |  | 0 | 0 | 56 | 19 |  |  |  |  |  |  |  | 
14 | Fc1cccc(COc2ccc(Nc3ncnc4cc[nH]c34)cc2Cl)c1 | 22 | 20 | 3 | 35 | 23 | 12 | 8 | 0 | 24 | 27 |  |  |  |  |  |  |  |  | 
15 | O=C(Nc1ccccc1F)NC1CCN(c2ccnc(Nc3ccc(F)cc3)n2)C1 (centres unmarked) [GSK1379722] | 0 | 0 | 57 | 0 | 0 | 0 | 8 | 0 | 0 | 0 |  |  |  |  |  |  |  |  | 
16 | Cc1cccc(-c2nc(Nc3ccc4[nH]nnc4c3)c3ccccc3n2)n1 [GW867587] | 3 | 0 | 24 | 0 | 0 | 0 | 0 | 0 | 10 | 0 |  |  |  |  |  |  |  |  | 
17 | COc1ccc(Nc2nccc(N3CCC(NC(=O)c4cccc(NC(C)=O)c4)C3)n2)cc1 (centres unmarked) [GSK1379732] | 0 | 2 | 49 | 0 | 0 | 4 | 0 | 46 | 0 | 0 |  |  |  |  |  |  |  |  | 
